Experimental data as given in PubChem BioAssay.
Activity calls are given as the source filed them. Unless noted, the rule behind the calls is not given here.

Experiments:
[1] = HepG2 liver cancer cell viability effects, profiling panel, resazurin fluorescence, 24 h, PK04 Diversity Set (AID 1172); details: higher = more signal; note: test concentration not given here
[2] = basal S. cerevisiae growth modulation, no modifier, primary screen, OD600, strain BY4716, 24 h, basal condition (AID 1173); details: OD600, 24 h, higher = more signal, called active from +8 up or from −8 down
[3] = MM1S myeloma cell viability, profiling panel, resazurin fluorescence, basal, 24 h, PK04 Diversity Set (AID 1174); details: higher = more signal, called active from +8 up or from −8 down;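 note: MM1S multiple myeloma cell line; test concentration not given here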
[4] = molecular target: Dihydroorotate dehydrogenase (quinone), mitochondrial (Plasmodium falciparum (isolate 3D7)) (UniProt Q08210); assay: PfDHODH enzyme inhibitors, primary screen, biochemical, C-terminal His tag, absorbance 600 nm (AID 1175); details: DCIP absorbance 600 nm, higher = more signal, called active from +8 up or from −8 down;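 note: recombinant parasite enzyme with a five histidine tag at its C terminus; test concentration not given here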
Dihydroorotate dehydrogenase (quinone), mitochondrial (Plasmodium falciparum (isolate 3D7)), sequence (Q08210 whole entry, looked up): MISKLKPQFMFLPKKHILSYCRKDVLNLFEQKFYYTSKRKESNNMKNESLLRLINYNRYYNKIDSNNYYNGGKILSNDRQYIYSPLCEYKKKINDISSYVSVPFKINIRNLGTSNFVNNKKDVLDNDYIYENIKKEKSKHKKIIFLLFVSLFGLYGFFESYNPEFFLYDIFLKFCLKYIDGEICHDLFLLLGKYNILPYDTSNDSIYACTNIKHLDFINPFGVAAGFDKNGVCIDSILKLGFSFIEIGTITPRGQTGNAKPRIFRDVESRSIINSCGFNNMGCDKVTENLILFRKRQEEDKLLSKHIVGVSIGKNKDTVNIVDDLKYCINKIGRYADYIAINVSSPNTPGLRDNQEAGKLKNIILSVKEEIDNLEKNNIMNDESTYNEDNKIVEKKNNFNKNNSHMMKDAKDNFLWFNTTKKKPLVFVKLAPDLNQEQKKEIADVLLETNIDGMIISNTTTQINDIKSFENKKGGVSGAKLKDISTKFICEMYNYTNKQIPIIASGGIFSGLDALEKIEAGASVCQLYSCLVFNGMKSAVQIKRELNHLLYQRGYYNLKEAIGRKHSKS

[5] = P. aeruginosa biofilm formation inhibitors, primary screen, strain PAO1, LB-PBS medium, absorbance 600 nm (AID 1176); note: test concentration not given here; details: P. aeruginosa PAO1 growth/biofilm, A600, 12 h; higher = more signal
[6] = S. cerevisiae RM11-1a growth modifiers, primary screen, strain RM11-1a, OD600, basal, 24 h (AID 1177); details: OD600, 24 h, higher = more signal, called active from +8 up or from −8 down;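 note: cultures grown under basal conditions with no added stressor; test concentration not given here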
[7] = E. coli acrAB mutant growth effects, primary screen, E. coli filamentation inducers, strain DRC39, OD650, 24 h (AID 1178); details: higher = more signal, called active from +8 up or from −8 down;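 note: growth measured as culture turbidity by optical density at 650 nm; test concentration not given here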
[8] = E. coli acrAB mutant growth effects, primary screen, E. coli filamentation inducers, strain DRC39, OD650, 48 h (AID 1179);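 note: screen aims at cell division blockers that make cells filament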; details: E. coli DRC39 delta-acrAB growth, higher = more signal, called active from +8 up or from −8 down
[9] = RPMI8226 myeloma cell viability, profiling panel, resazurin fluorescence, basal, 24 h, PK04 Diversity Set (AID 1180); details: higher = more signal;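 note: RPMI8826 multiple myeloma cell line at 5000 cells per well; test concentration not given here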
[10] = molecular target: E3 ubiquitin-protein ligase XIAP (Homo sapiens) (UniProt P98170); assay: XIAP binders, primary screen, biophysical, small-molecule microarray, fluorescence 635 nm (AID 1181); details: small-molecule microarray binding, higher = more signal;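 note: score merges 667 nm emission and signal to noise over triplicate slides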
E3 ubiquitin-protein ligase XIAP (Homo sapiens), sequence (P98170 whole entry, looked up): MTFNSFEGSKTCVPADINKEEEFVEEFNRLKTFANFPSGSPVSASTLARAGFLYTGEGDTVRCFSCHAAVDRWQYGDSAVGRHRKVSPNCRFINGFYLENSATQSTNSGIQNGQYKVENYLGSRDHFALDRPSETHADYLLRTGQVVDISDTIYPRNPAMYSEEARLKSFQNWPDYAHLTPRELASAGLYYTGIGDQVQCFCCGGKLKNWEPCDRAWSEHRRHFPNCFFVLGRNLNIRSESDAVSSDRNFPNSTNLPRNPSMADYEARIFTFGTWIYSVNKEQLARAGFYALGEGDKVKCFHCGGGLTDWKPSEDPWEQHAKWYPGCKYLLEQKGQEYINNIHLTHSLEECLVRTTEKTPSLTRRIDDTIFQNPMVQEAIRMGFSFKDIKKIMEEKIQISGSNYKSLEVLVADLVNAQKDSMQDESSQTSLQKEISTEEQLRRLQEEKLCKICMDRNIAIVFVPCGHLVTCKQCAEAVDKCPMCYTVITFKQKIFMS

SMILES	z-score [1]	z-score [2]	z-score [3]	composite z-score [4]	z-score [5]	z-score [6]	z-score [7]	z-score [8]	z-score [9]	composite z-score [10]
C=C[C@@H](C)[C@@H](OC(=O)Nc1ccc(SC)cc1)c1ccc(OCCO)cc1	0.627	-3.68 (inactive)	-0.682 (inactive)	0.05 (inactive)	0.119 (inactive)	0.296 (inactive)	-0.68 (inactive)	-0.504 (inactive)	0.0167	0.0879
CC1CC/C=C\[C@H]2OC34C=CCN(CCN5CCOCC5)C(=O)[C@H]3N(C(C)CO)C(=O)[C@@H]4C2C(=O)O1 (stereo not given in full)	-0.0282	-0.348 (inactive)	-0.0757 (inactive)	-1.44 (inactive)	-0.0711 (inactive)	0.366 (inactive)	-0.0135 (inactive)	0.432 (inactive)	-0.574	-0.0807
C=CCC(OC(C)=O)[C@@H]1[C@@H](N(Cc2cccc3ccccc23)C(=O)c2cccc3ccccc23)c2cc(OCCCO)ccc2N1C(=O)c1ccc2ccccc2c1 (stereo not given in full)	0.628	-0.775 (inactive)	0.62 (inactive)	-0.29 (inactive)	-1.44 (inactive)	-0.646 (inactive)	0.745 (inactive)	0.386 (inactive)	-0.0722	-0.179
CS(=O)(=O)CCOC(=O)C1=CC(CCCO)=CC(C2CC2)N(Cc2cccc(OC(F)(F)F)c2)C=C1C(=O)OCCS(C)(=O)=O (stereo not given)	0.0407	-2.55 (inactive)	0.0932 (inactive)	-0.0527 (inactive)	0.342 (inactive)	0.416 (inactive)	0.9 (inactive)	0.241 (inactive)	0.329	0.0363
CN(C)CCCCNC(=O)[C@H]1C[C@H]2C(=O)N[C@@H](CCCC[N+](C)(C)C)C(=O)N2[C@H]1c1ccc(O)cc1	0.351	-0.0503 (inactive)	1.4 (inactive)	-0.308 (inactive)	-1.16 (inactive)	-1.11 (inactive)	0.494 (inactive)	0.56 (inactive)	0.643	-0.0599
C[C@]1(C(=O)NCCN2CCOCC2)c2ccccc2C(=O)N(Cc2cc(F)cc(C(F)(F)F)c2)[C@H]1c1ccc(CO)cc1	-0.0395	0.375 (inactive)	-0.464 (inactive)	0.376 (inactive)	0.664 (inactive)	0.0645 (inactive)	1 (inactive)	1.67 (inactive)	0.0794	-0.116
COCCOC(=O)N1C(=O)[C@@]2(c3cc(C#CCC(C(=O)OC)C(=O)OC)ccc31)[C@H](C(=O)NC[C@H](O)c1ccccc1)[C@H]1C(=O)O[C@H](c3ccccc3)[C@H](c3ccccc3)N1[C@@H]2c1ccc(O)cc1	0.442	1.14 (inactive)	0.73 (inactive)	-2.68 (inactive)	1.1 (inactive)	1.24 (inactive)	0.35 (inactive)	0.644 (inactive)	-1.4	-0.096
[N-]=[N+]=NCc1ccccc1[C@H]1OC(c2ccc(OCCCO)cc2)=N[C@@]1(CCS(=O)(=O)c1ccccc1)C(=O)NCc1ccccc1	1.18	0.879 (inactive)	-0.0789 (inactive)	0.786 (inactive)	-0.4 (inactive)	2.19 (inactive)	1.01 (inactive)	0.536 (inactive)	0.032	0.129
C=C(COC)/C(=C/C[C@@H](OC(C)=O)c1ccc(CO)o1)c1cc(C(=O)OC)ccc1OC	-0.0453	0.196 (inactive)	-0.216 (inactive)	-0.0894 (inactive)	0.637 (inactive)	0.317 (inactive)	0.65 (inactive)	0.638 (inactive)	0.205	-0.173
CCOC(=O)C=Cc1cc(F)ccc1O	-0.338	-12.6 (active)	-0.99 (inactive)	-1.09 (inactive)	-0.0727 (inactive)	-23.2 (active)	-1.01 (inactive)	-1.31 (inactive)	-0.935	-0.196
C=C(COC)C(=O)CC[C@@H](OC(=O)c1cccnc1)c1ccccc1OCCO	-0.956	-0.585 (inactive)	-3.09 (inactive)	-0.4 (inactive)	0.519 (inactive)	-0.0421 (inactive)	0.325 (inactive)	0.206 (inactive)	-3.63	-0.0663
COc1cc(NN2C(C(O)c3ccccc3)C=CC3C(=O)N(C)C(=O)C32)cc(OC)c1OC (stereo not given)	-2.2	0.758 (inactive)	-1.23 (inactive)	-2.04 (inactive)	0.574 (inactive)	-0.0472 (inactive)	-0.466 (inactive)	-0.882 (inactive)	-1.32	0.0024
CCOC(=O)C[C@H]1[C@H](OC(=O)c2ccccc2-c2ccccc2)[C@@H](NC(=O)c2ccc3ccccc3n2)c2cc(OCCCO)ccc2N1C(=O)c1ccccc1	-0.412	1.16 (inactive)	-0.042 (inactive)	0.742 (inactive)	-0.165 (inactive)	1.01 (inactive)	-0.745 (inactive)	-0.916 (inactive)	0.303	0.0153
CCOC(=O)C[C@H]1[C@H](OC(=O)c2ccccc2-c2ccccc2)[C@@H](NC(=O)c2ccccc2)c2cc(OCCCO)ccc2N1C(=O)c1ccccc1	-0.632	0.474 (inactive)	-0.287 (inactive)	0.374 (inactive)	-0.0582 (inactive)	0.383 (inactive)	-0.536 (inactive)	-0.508 (inactive)	-0.0741	0.0871
[N-]=[N+]=Nc1ccccc1C[C@]1(C(=O)O)N=C(c2ccc(OCCCO)cc2)O[C@H]1c1ccccc1	-0.0033	-1.77 (inactive)	-1.1 (inactive)	0.502 (inactive)	0.258 (inactive)	-0.1 (inactive)	-0.115 (inactive)	-0.0225 (inactive)	-0.954	-0.0562
COc1ccc(C#Cc2ccc3c(c2)[C@]2(C(=O)N3)[C@H](c3ccc(OCCO)cc3)N3[C@H](c4ccccc4)[C@H](c4ccccc4)OC(=O)[C@H]3[C@@H]2C(=O)N2CCc3cc(OC)c(OC)cc3C2)cc1	0.36	2.06 (inactive)	-0.224 (inactive)	-1.84 (inactive)	2.68 (inactive)	2.33 (inactive)	-0.479 (inactive)	-0.324 (inactive)	0.0844	0.107
COCCOC(=O)N1C(=O)[C@@]2(c3cc(C#CCCO)ccc31)[C@H](C(N)=O)[C@H]1C(=O)O[C@H](c3ccccc3)[C@H](c3ccccc3)N1[C@@H]2c1ccc(OCCO)cc1	-0.639	1.21 (inactive)	-0.479 (inactive)	0.46 (inactive)	1.56 (inactive)	2.16 (inactive)	-0.138 (inactive)	0.386 (inactive)	-0.621	0.409
COc1cc(NN2C(C(O)C3CCCCC3)C=CC3C(=O)N(C)C(=O)C32)cc(OC)c1OC (stereo not given)	-0.721	1.28 (inactive)	-1.43 (inactive)	-0.187 (inactive)	0.462 (inactive)	0.668 (inactive)	-0.276 (inactive)	-0.498 (inactive)	-1.35	0.279
CO[C@H]1O[C@H](CO)[C@@H](OC(=O)c2ccc(Br)cc2)[C@@H]2OC(=O)[C@H](Cc3ccccc3)C/C=C/C[C@@H](Cc3ccccc3)C(=O)O[C@@H]12	0.722	-2.04 (inactive)	-1.33 (inactive)	-0.854 (inactive)	-0.124 (inactive)	-1.42 (inactive)	1.74 (inactive)	2.16 (inactive)	0.425	0.154
CCOC(=O)C[C@H]1[C@H](OC(=O)c2ccc(C(=O)c3ccccc3)cc2)[C@@H](NC(=O)CC(C)C)c2cc(OCCCO)ccc2N1C(=O)Cc1ccc(OC)cc1	-0.204	-0.316 (inactive)	0.191 (inactive)	0.166 (inactive)	0.608 (inactive)	0.113 (inactive)	-0.445 (inactive)	-0.0261 (inactive)	0.0274	-0.289
O=C(CS)NCCCCCCNC(=O)[C@@H]1C[C@@H]2C(=O)NCC(=O)N2[C@@H]1c1ccc(O)cc1	0.263	-0.185 (inactive)	0.426 (inactive)	-0.757 (inactive)	0.171 (inactive)	-1.97 (inactive)	0.858 (inactive)	1.62 (inactive)	0.0464	-0.02
COCCOC(=O)N1C(=O)[C@@]2(c3cc(C#CCNC(N)=O)ccc31)[C@H](c1ccc(OCCO)cc1)N1[C@H](c3ccccc3)[C@H](c3ccccc3)OC(=O)[C@H]1[C@@H]2C(=O)NC[C@H](O)c1ccccc1	0.637	1.82 (inactive)	0.0592 (inactive)	-1.88 (inactive)	2.18 (inactive)	1.54 (inactive)	0.48 (inactive)	-0.532 (inactive)	-0.45	-0.153
Cc1nc2cc(Br)ccc2c(=O)n1Cc1cccc(O)c1	0.674	-0.496 (inactive)	-1.23 (inactive)	0.0596 (inactive)	1.38 (inactive)	0.0164 (inactive)	0.381 (inactive)	0.776 (inactive)	-0.505	0.0674
CC(C)C(=C=CC[C@H](O)c1cccc(OCCO)c1)CCO	0.934	-1.47 (inactive)	1.09 (inactive)	-0.131 (inactive)	-0.0464 (inactive)	-0.661 (inactive)	0.353 (inactive)	0.642 (inactive)	0.929	-0.031
O=C(O)[C@@H]1C[C@@H]2C(=O)N3CCC[C@H]3C(=O)N2[C@@H]1c1cccc(OCCO)c1	-0.188	-1.28 (inactive)	-0.447 (inactive)	-0.899 (inactive)	0.547 (inactive)	0.0761 (inactive)	-0.185 (inactive)	-0.685 (inactive)	-0.0605	0.338
